The results in this text go back to PubChem BioAssay (NCATS).

In experiment [1] the target is Ubiquitin carboxyl-terminal hydrolase 1 (Homo sapiens) (UniProt O94782). Briefly: Inhibitors of USP1/UAF1: Pilot qHTS (AID 504865). Note: nearly all actives have a fitted effect of over 35% in size. Note: potency is the fitted concentration of half-maximal effect. The method, boiled down:
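Deubiquitinase activity followed as kinetic rhodamine fluorescence release from 150 nM Ub-Rho. 1 nM USP1/UAF1 with compound, after 15 min room-temperature preincubation, in HEPES pH 7.8 buffer containing TCEP, EDTA, BSA and Tween-20.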
Background: qHTS replaces the single test concentration by a dilution series.

For experiment [2], the target named is Phosphoglycerate kinase, glycosomal (Trypanosoma brucei brucei) (UniProt P07378). Briefly: qHTS Validation Assay to Find Inhibitors of Phosphoglycerate Kinase (AID 504547).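 Note: control wells lack PGK and mark full inhibition.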 In short, it runs like this: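 Compounds are pinned into the substrate/PGK mixture, and GAPDH (100nM final) is added to start the reaction by producing 1,3-BPG. After 60 minutes at room temperature, Kinase-Glo Plus is added and luminescence is measured 10 minutes later.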

In experiment [3] the target is phosphoglycerate mutase (Leishmania major) (UniProt Q4Q090). Briefly: qHTS Validation Assay to Find Inhibitors of Phosphoglycerate Mutase (AID 504548).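 Note: end-point luminescence from Kinase-GloPlus after the PGAM reaction; series mostly up to about 58 µM; % is set by controls: 0 for no effect and ±100 for the full control effect.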 Conditions: Potency: inhibition qHTS. In short, it runs like this: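 L. major PGAM (1.25nM final) was added to substrate buffer and pinned compound, incubated 45 minutes at room temperature, then Kinase-GloPlus added; luminescence read after 10 minutes. Buffer: 100 mM TEA pH 7.6, 5 mM MgCl2, 0.01% Tween-20.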

Experiment [4] addresses DNA dC->dU-editing enzyme APOBEC-3G (Homo sapiens) (UniProt Q9HC16). The experiment can be described thus: qHTS for inhibitors of Vif-A3G interactions: Validation (AID 588379). Note: 0% is about no effect. In short, it runs like this:
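Yellow fluorescence (Ex 488, Em 500-530) of Vif-coexpressing HeLa A3G-eYFP cells, scanned by Acumen cytometer, reports blocked A3G degradation. Cells plated at 700/well overnight at 37 deg C before compound addition, then a further overnight compound incubation at 37 deg C.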

Experiment [5] addresses Peptidyl-prolyl cis-trans isomerase NIMA-interacting 1 (Homo sapiens) (UniProt Q13526). The experiment can be described thus: qHTS Validation Assay to Find Inhibitors of Pin1 (AID 504536; active = well fitted inhibition curve with a large enough effect in the polarisation, with a control signal flat, not every such curve was filed as active; the % refers to the polarisation;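 note: 0% = full Pin1 enzyme wells and -100% = no-enzyme wells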). In short, it runs like this:
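Fluorescence polarization competition: compounds (titration) displace HiFluor-488-labeled Pin1-1b peptide from Pin1 (0.3 uM final) in pH 7.5 HEPES buffer with DTT, 10 min at room temperature; %Activity normalized to no-enzyme wells, curves fitted.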

The nature of experiment [6]: qHTS for Inhibitors of ATXN expression: Validation of Cytotoxic Assay (AID 588349). Note: % is set by controls: 0 for no effect and ±100 for the full control effect. The method, boiled down:
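Cytotoxicity counter-screen: HEK293 cells exposed to compound titrations, 72 hr, 37 degrees C. Read-out is intracellular ATP (CellTiter Glo luminescence) as a viability measure.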

Experiment [7] can be described thus: qHTS for Inhibitors of ATXN expression: Validation (AID 588378). Note: nearly all actives have a fitted effect of over 75% in size. Note: potency is the fitted concentration of half-maximal effect. In short, it runs like this: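 Luciferase luminescence (Bright-Glo) from an ATXN2-FFLuc HEK293 line after 24 h compound exposure at 37 °C, preceded by a CellTiter-Fluor fluorescence viability read. Serial dilutions of a reference ATXN2 inhibitor and a luciferase inhibitor served as controls.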
Experiment [8] is described as follows: Inducers of the Endoplasmic Reticulum Stress Response (ERSR) in human glioma: Validation (AID 504836). Note: 0% is about no effect. In short, it runs like this: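 Stably transfected U87-MG glioma cells carrying a GRP78-based luciferase sensor; 16 h compound incubation. Luminescence end-point read 10 min after Bright-Glo addition at room temperature.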
In experiment [9] the target is Bile acid receptor (Homo sapiens) (UniProt Q96RI1). The experiment can be described thus: qHTS assay for small molecule antagonists of farnesoid X receptor signaling (AID 588526; calls by dose curve; note: % is set by controls: 0 for no effect and ±100 for the full control effect). The method, boiled down:
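Antagonist mode: titrated compounds tested against chenodeoxycholic acid stimulation (normalized to 50 uM CDCA and DMSO) in GeneBLAzer HEK293T cells for 16 h. Beta-lactamase read by CCF4 fluorescence; IC50 from Hill fits.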

The target is the same in experiment [10]. The experiment can be described thus: qHTS assay for small molecule agonists of farnesoid X receptor signaling (AID 588527; calls by dose curve;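 note: series mostly up to about 77 µM; 0% = vehicle basal and 100% = reference agonist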). As to conditions: HEK293T FXR-UAS-bla, beta-lactamase ratio, 16 h; stronger effect = higher value. The method, boiled down: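 Agonist-mode beta-lactamase reporter in GeneBLAzer FXR-UAS-bla HEK293T cells, titration up to 92 uM, 16 h exposure at 37 C, CCF4 fluorescence. Response scaled to DMSO (0%) and 100 uM chenodeoxycholic acid (100%), then Hill-fitted for EC50 and efficacy.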

Experiment [11] concerns the target Glucocorticoid receptor (Homo sapiens) (UniProt P04150). The experiment can be described thus: qHTS assay for small molecule agonists of glucocorticoid receptor signaling (AID 588532; active = well fitted curve in the direction sought with a large enough effect in the signal ratio, with a control signal flat; the % refers to the signal ratio;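 note: 100% = dexamethasone at 0.1 µM and 0% = DMSO only wells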). Conditions: HeLa MMTV-bla, beta-lactamase ratio, agonist, 18 h; stronger effect = higher value; percent of dexamethasone control, DMSO zero. The method, boiled down: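 MMTV-bla HeLa beta-lactamase reporter cells in 1% charcoal/dextran FBS medium, compounds up to 92 uM for 18 h at 37 C, CCF4 readout; normalized to 0.1 uM dexamethasone (100%), EC50 and efficacy from Hill fits.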

The target of experiment [12] is Peroxisome proliferator-activated receptor delta (Homo sapiens) (UniProt Q03181). The experiment can be described thus: qHTS assay for small molecule agonists of peroxisome proliferator-activated receptor delta signaling (AID 588534; calls by dose curve;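 note: 0% = DMSO basal wells and 100% = positive control agonist at 10 µM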). In short, it runs like this:
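Titration series tested in agonist mode on beta-lactamase reporter cells; 18 hrs at 37 C after a 5 hr pre-incubation. Readout: CCF4 fluorescence, 2 hrs RT. Hill equation gives EC50 and maximal response.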

Experiment [13] is described as follows: qHTS assay for small molecule antagonists of peroxisome proliferator-activated receptor delta signaling (AID 588535; active = well fitted inhibition curve with a large enough effect in the signal ratio, with a control signal flat, not every such curve was filed as active; the % refers to the signal ratio;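 for max response: cells co-treated with a PPAR-delta agonist as stimulator during compound exposure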). Conditions: HEK293T PPARd-UAS-bla, beta-lactamase FRET ratio, 18 h; 460 nm channel. In short, it runs like this:
(§1)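 Beta-lactamase reporter read-out (405 nm excitation, 460/530 nm emission) after CCF4 loading for 2 hrs at RT. HEK293T PPAR-delta-UAS-bla cells, 2% charcoal/dextran FBS, compounds for 18 hrs at 37 C. Hill fit gave IC50 and efficacy.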

Experiment [14] deals with Peroxisome proliferator-activated receptor delta (Homo sapiens) (UniProt Q03181). Described as above. The method, boiled down: as §1
Experiment [15] addresses Peroxisome proliferator-activated receptor gamma (Homo sapiens) (UniProt P37231). Briefly: qHTS assay for small molecule agonists of peroxisome proliferator-activated receptor gamma signaling (AID 588536; active = well fitted curve in the direction sought with a large enough effect in the signal ratio, with a control signal flat, not every such curve was filed as active; the % refers to the signal ratio;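 note: 0% = DMSO basal wells and 100% = rosiglitazone at 2 µM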). The method, boiled down:
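This is an agonist-mode beta-lactamase reporter assay in HEK293 PPAR-gamma-UAS-bla cells with 1% charcoal/dextran FBS. Compound titrations ran 16 h at 37 C before CCF4 detection. EC50 and efficacy are Hill fits scaled to 2 uM rosiglitazone (100%) and DMSO basal.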

Where “and” joins values, the source holds several entries; their conditions need not be identical. Identical values can stand only once. Inconclusive results are not listed. Calls of active or inactive are those of the source. Unless noted, calls come from the whole dose curve; as a rule, active = well fitted curve in the direction sought with a large enough effect; inconclusive = small, poorly fitted or top-dose-only effect, or another doubt; inactive = no such curve, though single readings can be large; an effect the other way counts as inactive or inconclusive.

Chain of phosphoglycerate mutase (Leishmania major) (Q4Q090 1-553): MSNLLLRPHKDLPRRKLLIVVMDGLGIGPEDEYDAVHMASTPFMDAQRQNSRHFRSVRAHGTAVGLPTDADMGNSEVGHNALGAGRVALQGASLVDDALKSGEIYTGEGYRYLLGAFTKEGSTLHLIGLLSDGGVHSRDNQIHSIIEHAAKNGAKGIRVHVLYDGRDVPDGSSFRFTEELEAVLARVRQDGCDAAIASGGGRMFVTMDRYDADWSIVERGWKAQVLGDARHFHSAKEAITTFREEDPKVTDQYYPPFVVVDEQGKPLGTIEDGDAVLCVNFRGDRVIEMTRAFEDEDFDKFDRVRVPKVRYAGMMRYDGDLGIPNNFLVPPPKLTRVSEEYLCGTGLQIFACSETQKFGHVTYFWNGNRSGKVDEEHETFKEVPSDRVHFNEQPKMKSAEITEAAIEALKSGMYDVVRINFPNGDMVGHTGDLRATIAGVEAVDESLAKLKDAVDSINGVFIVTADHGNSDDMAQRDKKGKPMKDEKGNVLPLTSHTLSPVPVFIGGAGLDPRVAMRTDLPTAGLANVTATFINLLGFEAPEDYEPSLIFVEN
Chain of Ubiquitin carboxyl-terminal hydrolase 1 (Homo sapiens) (O94782 whole entry, looked up): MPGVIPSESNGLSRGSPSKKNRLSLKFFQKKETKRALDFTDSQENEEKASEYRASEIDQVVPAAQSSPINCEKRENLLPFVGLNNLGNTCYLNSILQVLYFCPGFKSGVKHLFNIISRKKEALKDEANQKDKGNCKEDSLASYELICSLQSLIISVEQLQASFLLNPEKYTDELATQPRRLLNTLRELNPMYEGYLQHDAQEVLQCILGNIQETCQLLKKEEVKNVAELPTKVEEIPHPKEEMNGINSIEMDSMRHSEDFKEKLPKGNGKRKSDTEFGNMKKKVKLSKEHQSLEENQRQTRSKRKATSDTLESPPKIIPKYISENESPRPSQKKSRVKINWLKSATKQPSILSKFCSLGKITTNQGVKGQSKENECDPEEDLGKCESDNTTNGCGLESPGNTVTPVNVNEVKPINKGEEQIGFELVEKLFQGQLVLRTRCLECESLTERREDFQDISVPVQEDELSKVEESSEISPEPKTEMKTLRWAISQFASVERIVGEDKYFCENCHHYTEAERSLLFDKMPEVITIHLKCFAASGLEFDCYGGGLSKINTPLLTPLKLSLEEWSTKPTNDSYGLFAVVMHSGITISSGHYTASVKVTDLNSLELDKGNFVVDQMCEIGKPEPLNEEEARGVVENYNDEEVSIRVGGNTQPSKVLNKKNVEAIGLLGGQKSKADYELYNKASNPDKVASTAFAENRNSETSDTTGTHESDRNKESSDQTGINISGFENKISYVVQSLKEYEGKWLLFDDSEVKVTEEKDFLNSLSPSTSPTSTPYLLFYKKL
Chain of Phosphoglycerate kinase, glycosomal (Trypanosoma brucei brucei) (P07378 whole entry, looked up): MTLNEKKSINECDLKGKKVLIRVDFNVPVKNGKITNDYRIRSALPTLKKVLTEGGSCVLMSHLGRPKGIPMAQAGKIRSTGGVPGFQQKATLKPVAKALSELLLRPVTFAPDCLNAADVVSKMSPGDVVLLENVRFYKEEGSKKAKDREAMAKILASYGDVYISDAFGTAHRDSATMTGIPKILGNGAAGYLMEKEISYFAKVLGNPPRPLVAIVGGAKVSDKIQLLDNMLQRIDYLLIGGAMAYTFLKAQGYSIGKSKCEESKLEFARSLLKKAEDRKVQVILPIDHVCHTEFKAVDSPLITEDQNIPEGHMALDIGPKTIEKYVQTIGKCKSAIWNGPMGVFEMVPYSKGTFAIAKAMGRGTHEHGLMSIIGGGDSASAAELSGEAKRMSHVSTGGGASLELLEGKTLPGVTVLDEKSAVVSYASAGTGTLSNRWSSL
Chain of Peptidyl-prolyl cis-trans isomerase NIMA-interacting 1 (Homo sapiens) (Q13526 whole entry, looked up): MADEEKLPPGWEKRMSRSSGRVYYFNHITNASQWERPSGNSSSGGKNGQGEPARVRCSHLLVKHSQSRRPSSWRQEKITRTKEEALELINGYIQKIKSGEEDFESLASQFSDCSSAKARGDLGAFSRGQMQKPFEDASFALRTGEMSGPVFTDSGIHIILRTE
Chain of DNA dC->dU-editing enzyme APOBEC-3G (Homo sapiens) (Q9HC16 whole entry, looked up): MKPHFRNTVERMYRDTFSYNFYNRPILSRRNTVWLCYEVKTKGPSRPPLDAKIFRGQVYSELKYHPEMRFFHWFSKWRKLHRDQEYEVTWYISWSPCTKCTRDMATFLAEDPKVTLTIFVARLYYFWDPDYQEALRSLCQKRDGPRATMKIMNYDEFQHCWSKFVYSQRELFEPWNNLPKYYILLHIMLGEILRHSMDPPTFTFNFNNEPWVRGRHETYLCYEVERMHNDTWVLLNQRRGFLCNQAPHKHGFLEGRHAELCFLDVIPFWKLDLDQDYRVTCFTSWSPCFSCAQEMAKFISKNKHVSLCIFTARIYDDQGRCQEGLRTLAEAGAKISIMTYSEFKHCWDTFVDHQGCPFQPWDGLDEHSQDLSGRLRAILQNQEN
Chain of Bile acid receptor (Homo sapiens) (Q96RI1 whole entry, looked up): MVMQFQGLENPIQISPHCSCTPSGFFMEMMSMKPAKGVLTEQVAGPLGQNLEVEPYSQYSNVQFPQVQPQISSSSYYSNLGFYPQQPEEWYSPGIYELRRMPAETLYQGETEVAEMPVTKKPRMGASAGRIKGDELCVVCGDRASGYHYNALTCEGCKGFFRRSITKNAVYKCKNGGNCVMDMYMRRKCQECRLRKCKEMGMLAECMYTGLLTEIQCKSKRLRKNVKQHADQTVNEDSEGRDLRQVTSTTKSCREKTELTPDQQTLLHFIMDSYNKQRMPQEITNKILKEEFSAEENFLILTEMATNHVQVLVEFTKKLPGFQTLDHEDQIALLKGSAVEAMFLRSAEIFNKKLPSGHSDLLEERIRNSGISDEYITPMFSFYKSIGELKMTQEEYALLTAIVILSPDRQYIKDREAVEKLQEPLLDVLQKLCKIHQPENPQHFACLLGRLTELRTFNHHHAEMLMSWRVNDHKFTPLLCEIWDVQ
Chain of Peroxisome proliferator-activated receptor delta (Homo sapiens) (Q03181 whole entry, looked up): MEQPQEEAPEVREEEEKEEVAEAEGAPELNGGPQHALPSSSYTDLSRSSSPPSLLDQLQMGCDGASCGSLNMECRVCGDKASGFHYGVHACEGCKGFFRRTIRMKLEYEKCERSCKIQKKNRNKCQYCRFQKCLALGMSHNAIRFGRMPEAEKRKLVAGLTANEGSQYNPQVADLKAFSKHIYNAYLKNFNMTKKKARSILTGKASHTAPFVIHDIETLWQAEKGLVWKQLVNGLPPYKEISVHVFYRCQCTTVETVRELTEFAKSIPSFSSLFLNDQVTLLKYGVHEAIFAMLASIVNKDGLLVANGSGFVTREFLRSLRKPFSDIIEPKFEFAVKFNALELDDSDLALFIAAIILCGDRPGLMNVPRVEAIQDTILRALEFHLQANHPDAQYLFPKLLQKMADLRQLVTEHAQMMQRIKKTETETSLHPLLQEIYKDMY
Chain of Glucocorticoid receptor (Homo sapiens) (P04150 whole entry, looked up): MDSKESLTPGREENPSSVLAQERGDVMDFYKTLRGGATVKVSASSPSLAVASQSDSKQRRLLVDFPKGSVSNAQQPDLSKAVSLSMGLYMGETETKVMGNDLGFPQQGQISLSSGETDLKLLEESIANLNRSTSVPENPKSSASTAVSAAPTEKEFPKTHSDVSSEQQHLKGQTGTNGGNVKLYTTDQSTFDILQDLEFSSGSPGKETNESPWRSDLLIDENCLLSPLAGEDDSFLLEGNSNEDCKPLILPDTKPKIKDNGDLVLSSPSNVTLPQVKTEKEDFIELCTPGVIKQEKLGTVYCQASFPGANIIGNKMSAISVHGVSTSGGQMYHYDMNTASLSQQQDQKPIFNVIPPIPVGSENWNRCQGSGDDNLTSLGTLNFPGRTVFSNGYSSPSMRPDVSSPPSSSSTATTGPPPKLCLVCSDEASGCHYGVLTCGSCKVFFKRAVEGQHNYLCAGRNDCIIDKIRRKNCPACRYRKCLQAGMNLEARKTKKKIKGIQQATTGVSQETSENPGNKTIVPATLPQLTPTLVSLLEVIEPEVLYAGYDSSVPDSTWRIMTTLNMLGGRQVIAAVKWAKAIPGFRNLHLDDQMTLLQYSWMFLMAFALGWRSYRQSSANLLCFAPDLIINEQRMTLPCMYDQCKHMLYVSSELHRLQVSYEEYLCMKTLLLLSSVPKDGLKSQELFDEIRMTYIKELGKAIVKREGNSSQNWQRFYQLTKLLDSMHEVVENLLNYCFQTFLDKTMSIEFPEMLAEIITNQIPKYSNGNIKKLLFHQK
Chain of Peroxisome proliferator-activated receptor gamma (Homo sapiens) (P37231 whole entry, looked up): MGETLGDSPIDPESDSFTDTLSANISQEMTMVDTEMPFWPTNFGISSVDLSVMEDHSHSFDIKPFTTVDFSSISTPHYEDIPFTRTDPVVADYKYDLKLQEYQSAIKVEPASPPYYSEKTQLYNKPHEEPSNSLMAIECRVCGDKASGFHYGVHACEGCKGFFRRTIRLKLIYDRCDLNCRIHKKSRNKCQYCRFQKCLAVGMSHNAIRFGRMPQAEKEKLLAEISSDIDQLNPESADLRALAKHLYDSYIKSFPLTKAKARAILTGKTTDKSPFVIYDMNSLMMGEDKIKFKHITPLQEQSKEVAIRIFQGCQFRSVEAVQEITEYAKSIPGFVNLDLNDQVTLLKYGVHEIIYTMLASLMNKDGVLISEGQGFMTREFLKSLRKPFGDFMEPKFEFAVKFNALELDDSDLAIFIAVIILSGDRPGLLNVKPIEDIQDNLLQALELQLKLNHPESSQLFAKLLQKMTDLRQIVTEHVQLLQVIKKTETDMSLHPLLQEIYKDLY

Regarding `Clc1ccc(Cl)cc1`, the Potency result in experiment [1] is “inactive”.

On to `F/C(COc1ccc2c(c1)[nH]c1ccccc12)=C1/CN2CCC1CC2`, for which the Potency entry in [1] was “inactive”.

As to `CC(=O)c1c(O)c(C)c(O)c(Cc2c(O)c3c(c(C(=O)/C=C/c4ccccc4)c2O)OC(C)(C)C=C3)c1O`, the Potency entry in experiment [2] and in experiment [3] was “inactive” throughout. Moreover, the Potency in [1] was 79.4 µM (active) and 56.2 µM (active). The call in experiment [4] was inactive.

With `CN1CCc2cc(O)cc3c2[C@H]1Cc1ccc(O)c(O)c1-3`, the Potency entry in experiment [5], in [2], in [1], in experiment [6] and in experiment [7] was “inactive” throughout.

As to `OC(c1ccccc1)(c1ccccc1)C1CN2CCC1CC2` (stereo not drawn), the Potency result in experiment [1] is “inactive”.

Turning to `CCCN1CCc2cc(O)cc3c2[C@H]1Cc1ccc(O)c(O)c1-3`, the Potency result in [5], in experiment [2] and in experiment [1] was “inactive” in each case. Further, in experiment [8], the compound was classed as inactive.

Regarding `CCON=O`, the Potency result in experiment [1] was “inactive”.

For the compound `CCC1(c2ccccc2)C(=O)NC(=O)N(C)C1=O` (stereo not drawn), the Potency result in experiment [1] was “inactive”.

On to `C[N+]1(C)C2CCC1CC(OC(=O)c1c[nH]c3ccccc13)C2` (stereo not drawn), for which the Potency result in [5], in experiment [3], in experiment [1], in [6] and in experiment [7] was “inactive” each time.

As for `C#CC(C)(O)CC` (stereo not drawn), in experiment [1], the Potency entry was “inactive”.

`C[N+]1(C)CCc2cc3c(cc2[C@H]1[C@@H]1OC(=O)c2c1ccc1c2OCO1)OCO3`: the Potency result in experiment [5], in [3], in experiment [1], in [6] and in experiment [7] was “inactive” each time.

Turning to `CC(N)Cc1ccc(O)cc1` (stereo not drawn), the Potency result in experiment [1] was “inactive”.

Regarding `CCC(C)(S(=O)(=O)CC)S(=O)(=O)CC`, the Potency entry in experiment [1] was “inactive”.

Turning to `CNC1(c2ccccc2Cl)CCCCC1=O` (stereo not drawn), in [1], the Potency entry was “inactive”.

As to `CC(=O)OO`, the Potency result in experiment [1] is “inactive”.

`N=C(N)c1ccc(CS(=O)(=O)F)cc1`: the Potency result in [5], in experiment [3], in experiment [1], in [6] and in experiment [7] was “inactive” in each case.

Consider `O=C(CS(=O)C(c1ccccc1)c1ccccc1)NO` (stereo not drawn), for which the Potency entry in experiment [1] is “inactive”.

For `CN1c2ccccc2C(NCCCCCCC(=O)O)c2ccc(Cl)cc2S1(=O)=O` (stereo not drawn), in [1], the Potency result is “inactive”.

Consider `C[C@H](N)Cc1cccc(C(F)(F)F)c1`, for which the Potency result in experiment [5], in [3], in experiment [1], in experiment [6] and in [7] was “inactive” in each case. For the same compound, the compound was classed as inactive in experiment [8].

For `CCn1cnc2c(Nc3cccc(Cl)c3)nc(N[C@@H]3CCCC[C@@H]3N)nc21`, the Potency entry in experiment [2], in experiment [3] and in [1] was “inactive” throughout. Besides, in experiment [7], the Potency was 2.51 µM (active).

With `O=S1(=O)N(CCN2CC=C(c3c[nH]c4cc(F)ccc34)CC2)c2cccc3c2N1CCC3`, the Potency result in experiment [5], in [3] and in [1] was “inactive” each time. For the same compound, in experiment [8], the result was inactive.

Consider `Cc1c2ccncc2c(C)c2c1[nH]c1ccccc12`, for which the Potency result in experiment [5], in [2], in experiment [3] and in experiment [6] was “inactive” each time.

With `CC[N+](C)(CC)CCOC(=O)C(O)(c1ccccc1)c1ccccc1`, the Potency entry in [1] was “inactive”.

With `Cc1cc(C)cc(C(=O)OC2C[C@H]3CC[C@@H](C2)N3C)c1` (stereo partly drawn), the compound was called inactive in [4].

Regarding `Clc1ccccc1Cl`, the Potency entry in experiment [1] and in [9] was “inactive” in each case. Also, the activation in [10] was -2.33% (inactive); in experiment [11], 2.7% (inactive). Further, the call in experiment [12], in [14] and in [15] was inactive. Besides, the max response in [13] was 4.84%.
